We go through 33 compounds from PubChem BioAssay AID504454 (NMMLSC, 2011).

The whole screen tested about 340,000 compounds, of which about 1,400 (0.41%) were called active. The full list was thinned out, with actives kept by preference. A number with no mark means an inactive call.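 The calls were made as follows: active = response above a set limit, near 3 SD of response in nonfluorescent compounds (cut at about 42% in these data); inactive = the rest.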

The target in the assay is Beta-2 adrenergic receptor (Homo sapiens) (UniProt P07550). As to the kind of experiment: agonist-induced loss of surface beta2AR – cell-based, FAP fluorogen, flow cytometry, primary screen (AID 504454). To be noted: Am2.2-beta2AR cells, FAP receptor internalization, active compounds read high, concentration not given here. For orientation: Flow cytometry measures light scatter and fluorescence of single cells or particles in a stream.
Chain of Beta-2 adrenergic receptor (Homo sapiens) (P07550 whole entry, looked up): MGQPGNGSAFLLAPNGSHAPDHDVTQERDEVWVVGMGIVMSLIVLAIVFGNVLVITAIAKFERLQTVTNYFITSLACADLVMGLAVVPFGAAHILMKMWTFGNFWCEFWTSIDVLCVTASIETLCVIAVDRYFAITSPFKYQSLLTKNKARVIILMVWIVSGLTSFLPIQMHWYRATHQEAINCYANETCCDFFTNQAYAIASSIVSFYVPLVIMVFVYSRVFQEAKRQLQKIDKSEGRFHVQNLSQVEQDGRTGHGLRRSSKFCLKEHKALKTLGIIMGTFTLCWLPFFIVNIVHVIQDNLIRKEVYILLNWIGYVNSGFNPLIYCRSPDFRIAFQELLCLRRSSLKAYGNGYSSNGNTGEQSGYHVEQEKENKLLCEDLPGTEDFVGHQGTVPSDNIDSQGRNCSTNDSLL
For `CC(C)NC(=O)COCc1cc(-c2ccc3c(c2)OCO3)on1`, the response is -5.4%. For the compound `Cc1cc(C)c(C2C3=C(Nc4c2c(C)nn4-c2ccccn2)c2ccccc2C3=O)c(C)c1` (stereo not drawn), the response is 69.5% (active). With `Cc1ccc(CN2CCN(/N=C/c3cccnc3)CC2)c(C)c1` the figure was 4.74%; with `CS(=O)(=O)NCc1ccc(C(=O)NCc2ccccc2)cc1`, -3.96%; with `COc1cc(OC)cc(C(=O)NNC(=O)CCOc2ccccc2OC)c1`, 4.38%.

Turning to `COC(CNC(=O)Cn1ncc2ccsc2c1=O)OC`, the response was 1.39%. As for `COc1ccc(CCNC(=O)C(=O)Nc2ccc3nc4n(c(=O)c3c2)CCCCC4)cc1OC`, the figure is -7.18%. With `O=C(Nc1ccc([N+](=O)[O-])cc1)C1CC12CCC2` (stereo not drawn) the figure was -2.03%; with `Clc1ccc2nc(-c3ccccc3)nc(C(Cl)Cl)c2c1`, 50% (active). With `O=C(Nc1ccc(N2CCOCC2)cc1)c1ccc(-c2ccccc2[N+](=O)[O-])o1` the figure was 15.6%. Take `CCCn1c(C)cc(/C=C(\C#N)C(=O)OCC(=O)Nc2cc(OC)c(OC)c(OC)c2)c1C`: the response is -0.22%.

On to `C=CCNC(=O)C1CC=CCC1C(=O)O` (stereo not drawn), for which the response was -0.29%. With `CC[n+]1cc(C)ccc1/C=C/c1ccc(N(C)C)cc1` the figure was -468%. As for `CC(=O)Nc1ccc(Nc2c3ccccc3nc3ccccc23)cc1`, the figure is 51.1% (active); as for `COc1ccccc1/C=C/C(=O)NC(=S)N1CCOCC1`, -6.28%; as for `COc1ccc(CCC(=O)c2ccc(OC)cc2)cc1`, -1.6%.

For `CCc1cc(-c2nnc(SCC(=O)NC3CC3)n2C)cs1`, the response is -9.66%. With `NC(=O)C1(N2CCCC2)CCN(Cc2ccccc2)CC1` the figure was -1.07%. With `CCn1c(SCC(=O)NC2CC2)nnc1-c1ccccn1` the figure was -5.81%; with `O=C(Cn1nc(Cc2cccnc2)c2ccccc2c1=O)NCC1CCCO1` (stereo not drawn), -13.8%. Consider `CCCOCC(O)CC(CC)C(=O)NNC(=S)Nc1ccccc1` (stereo not drawn), for which the response is 2.14%. As for `CC1=NOC(=O)/C1=C\c1ccccc1`, the figure is 10.9%; as for `COc1ccc(CC(=O)Nc2nc(-c3ccc(F)c(F)c3)cs2)cc1OC`, 44% (active). Take `c1ccc(CC2CCN(c3nc4ccccc4n4cnnc34)CC2)cc1`: the response is 68% (active). In the case of `O=C(/C=C/c1ccc(Cl)c([N+](=O)[O-])c1)c1cccnc1`, the response is 77.9% (active).

For `CCOC(=O)C1CCCN(C(=O)/C=C/c2ccc(OC)cc2)C1` (stereo not drawn), the response was 0.35%. With `COc1ccc(OC)c(/C=N/NC(=O)CSc2nnc(C)n2-c2ccccc2)c1` the figure was 8.61%; with `O=C1c2oc3ccccc3c(=O)c2C(c2cccc(O)c2)N1c1ccccn1` (stereo not drawn), -12.8%; with `CCOc1cc(/C=C2/N=C(c3ccc(C(C)(C)C)cc3)OC2=O)cc(Cl)c1OS(C)(=O)=O`, -2.17%.

Turning to `O=[N+]([O-])c1ccc(NC(=S)N2CCN(c3ccccn3)CC2)cc1`, the response was -2.61%. With `CCOC(=O)c1cnc2c(c(C)nn2CC)c1Cl` the figure was 0.74%.

Consider `COCCNC(=O)C1CCN(S(=O)(=O)c2ccc3c(c2)OCCO3)CC1`, for which the response is -3.08%. As for `CCN1CCC(=NNC(=O)c2ccc(C)c([N+](=O)[O-])c2)CC1`, the figure is 2.52%.
